MEKK2mut PB1 HTS: MEK5 binding signal on mutant MEKK2 PB1, primary screen, biochemical, multiplex bead flow cytometry, Alexa488-MEK5. Alexa488-MEK5 binding to MEKK2 mutant. percent response, % at 10 µM. hit rate 0.35% among 290,000. AID 1530, 2009; in the data active means percent response above about 24%, passing the limit was not always enough
ATG4B inh: ATG4B protease inhibitors, primary screen, biochemical, fluorescence, uHTS; hit rate 0.51% among 340,000; Cysteine protease ATG4B (Homo sapiens), Q9Y4P1; AID 504462, 2011; ATG4B cleavage of LC3-PLA2, NBD-HPC fluorescence, 1 h; inhibition, % at 8.33 µM; in the data active means inhibition above about 40%
Target sequence (Q9Y4P1 whole entry, looked up): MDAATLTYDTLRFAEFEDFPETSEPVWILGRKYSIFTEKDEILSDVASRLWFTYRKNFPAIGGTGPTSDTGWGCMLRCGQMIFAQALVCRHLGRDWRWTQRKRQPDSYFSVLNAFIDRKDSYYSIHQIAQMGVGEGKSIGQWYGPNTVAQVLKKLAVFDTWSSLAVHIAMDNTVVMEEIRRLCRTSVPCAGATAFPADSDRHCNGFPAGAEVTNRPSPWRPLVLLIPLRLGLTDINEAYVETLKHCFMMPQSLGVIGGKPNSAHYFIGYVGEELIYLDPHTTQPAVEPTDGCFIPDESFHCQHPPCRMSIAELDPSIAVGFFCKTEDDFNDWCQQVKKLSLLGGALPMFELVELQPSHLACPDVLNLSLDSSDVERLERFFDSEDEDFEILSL
PREPL inhibitor: PREPL enzyme inhibitors, primary screen, biochemical, fluorescence polarization | Prolyl endopeptidase-like (Homo sapiens), Q4J6C6 | recombinant PREPL, fluorescence polarization activity-based probe | inhibition, % at 5.96 µM | hit rate 0.68% among 320,000 | AID 2751, 2010; in the data active means inhibition above about 43%;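 further: 0% = enzyme with DMSO and 100% = wells lacking enzyme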
UBC13 inh: UBC13 polyubiquitin chain formation inhibitors, primary screen, biochemical, TR-FRET, uHTS; hit rate 0.47% among 330,000; inhibition, % at 20 µM; in the data active means inhibition above about 45%, passing the limit was not always enough
Target sequence (P61088 whole entry, looked up): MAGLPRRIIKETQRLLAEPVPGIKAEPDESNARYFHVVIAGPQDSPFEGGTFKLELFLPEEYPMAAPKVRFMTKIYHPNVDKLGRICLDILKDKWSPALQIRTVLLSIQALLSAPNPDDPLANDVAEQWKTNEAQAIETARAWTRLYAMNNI
MEKK3 PB1 HTS: modulators of MEKK3-MEK5 PB1 binding, primary screen, biochemical, wildtype MEKK3, multiplex bead flow cytometry, Alexa488-MEK5. Mitogen-activated protein kinase kinase kinase 3 (Homo sapiens), Q99759. bead-based flow cytometry, Alexa488-MEK5 binding to MEKK3; actives lie on both sides; 0 = blocked by unlabeled MEK5, 100 = vehicle. binding response (% of control), % at 10 µM. hit rate 1.4% among 290,000. AID 1529, 2009;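 active means binding response more than 3 SD above or below the average of its plate-row segment, actives on both sides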;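 further: Alexa488 bead fluorescence after subtracting the streptavidin-only scavenger bead signal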
MEKK2 WT-MEK5: modulators of MEK5 binding to wildtype MEKK2, primary screen, biochemical, multiplex bead flow cytometry, Alexa488-MEK5 | Mitogen-activated protein kinase kinase kinase 2 (Homo sapiens), Q9Y2U5 | binding response (% of control), % at 10 µM | Alexa488-MEK5 binding to MEKK2 WT; actives lie on both sides | hit rate 1.1% among 290,000; in the data active means binding response below about 67% or above about 130%
MEKK2wt confirm: modulators of MEK5 binding to wildtype MEKK2, confirmation, biochemical, single concentration, multiplex bead flow cytometry; shares compounds with MEKK3 PB1 HTS; Alexa488-MEK5 binding to MEKK2 WT; actives lie on both sides; binding response (% of control), % at 10 µM; hit rate 2.4% among 5,900; AID 1892, 2009; in the data active means binding response below about 16% or above about 210%; inactive means in between
MEKK2mut-MEK5: mutant MEKK2 PB1-MEK5 binding signal retest – biochemical, single concentration, multiplex bead flow cytometry, confirmation; shares compounds with MEKK3 PB1 HTS; hit rate 2% among 5,900; Alexa488-MEK5 binding to MEKK2 mutant; percent response, % at 10 µM; in the data active means percent response mostly above about 71%, no sharp cut-off; inactive means mostly below about 38%;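 further: higher means compound restores mutant binding toward wildtype level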
MEKK3-MEK5 inh: MEKK3 wild-type PB1 binding to MEK5, inhibitors, confirmation, biochemical, bead multiplex flow cytometry, single concentration, wildtype; shares compounds with MEKK3 PB1 HTS; binding response (% of control), % at 10 µM; Alexa488-MEK5 binding to MEKK3; stronger effect = lower value; hit rate 1.8% among 5,900; AID 1894, 2009;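 active means binding response below 72% of control, or above a set upper limit, though filed actives all read lower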;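 further: 100% = DMSO only wells and 0% = binding blocked by excess unlabeled MEK5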
Starred values were filed as active, the others as inactive; [ ] = another dose, or the depositor's remark. Hits are enriched below; roughly 3.1% of the tested compounds scored in any of these assays.

For O=C(NCc1cn(-c2ccccc2)nc1-c1ccccc1)c1ccc([N+](=O)[O-])cc1 the results were MEKK2mut PB1 HTS 2, ATG4B inh -10, PREPL inhibitor 3, UBC13 inh -10, MEKK3 PB1 HTS 131*, MEKK2 WT-MEK5 122, MEKK2wt confirm 99, MEKK2mut-MEK5 -2 and MEKK3-MEK5 inh 95.
`CCn1cc(CNC(=O)CCc2nnc(CCC3CCCCC3)o2)cn1` gave MEKK2mut PB1 HTS -7, ATG4B inh 4, PREPL inhibitor 10, UBC13 inh -7, MEKK3 PB1 HTS 101 and MEKK2 WT-MEK5 94.
For COc1ccc(Cl)cc1N(CC(=O)N1CCN(Cc2ccccc2)CC1)S(C)(=O)=O the results were MEKK2mut PB1 HTS 5, ATG4B inh -8, PREPL inhibitor 12, UBC13 inh 7, MEKK3 PB1 HTS 125*, MEKK2 WT-MEK5 112, MEKK2wt confirm 106, MEKK2mut-MEK5 0 and MEKK3-MEK5 inh 102.
For CNC(=S)N1N=C(c2ccc(C)cc2)CC1c1ccc(OC)cc1 (stereo unspecified) the results were MEKK2mut PB1 HTS 3, ATG4B inh -16, PREPL inhibitor 17, UBC13 inh 2, MEKK3 PB1 HTS 105 and MEKK2 WT-MEK5 98.
`Cc1ccc2cc(C#N)c(N3CCCN(C(=S)NCCCN(C)C)CC3)nc2c1` gave MEKK2mut PB1 HTS 15, ATG4B inh 2, PREPL inhibitor -1, UBC13 inh 11, MEKK3 PB1 HTS 99 and MEKK2 WT-MEK5 117.
`CCC1Oc2ccc(C)cc2N(CC(=O)NCCN2CCCCCC2)C1=O` (stereo unspecified) gave MEKK2mut PB1 HTS 22, ATG4B inh -6, PREPL inhibitor 6, UBC13 inh -6, MEKK3 PB1 HTS 107, MEKK2 WT-MEK5 137*, MEKK2wt confirm 115, MEKK2mut-MEK5 6 and MEKK3-MEK5 inh 100.
Screening CC(Nc1nc(N2CCCCC2)nc2ccccc12)c1ccccc1 (stereo unspecified) returned MEKK2mut PB1 HTS 34, ATG4B inh -3, PREPL inhibitor 3, UBC13 inh 32, MEKK3 PB1 HTS 108, MEKK2 WT-MEK5 210*, MEKK2wt confirm 140, MEKK2mut-MEK5 18 and MEKK3-MEK5 inh 109.
`NC(=O)CC[C@H](NC(=O)c1ccc(F)cc1)C(=O)N1CCN(Cc2ccc3c(c2)OCO3)CC1` gave ATG4B inh -3, PREPL inhibitor 20 and UBC13 inh 2.
`CCOC(=O)c1sc(SC)c2c1CCC/C2=N/OC` gave MEKK2mut PB1 HTS 30, ATG4B inh 9, PREPL inhibitor 13, UBC13 inh -2, MEKK3 PB1 HTS 131*, MEKK2 WT-MEK5 118, MEKK2wt confirm 99, MEKK2mut-MEK5 0 and MEKK3-MEK5 inh 102.
Screening COc1cc(C(C(=O)NC2CCCC2)N(C(=O)c2snc(C(N)=O)c2N)c2ccccc2)cc(OC)c1OC (stereo unspecified) returned MEKK2mut PB1 HTS 3, ATG4B inh -5, PREPL inhibitor 19, UBC13 inh 6, MEKK3 PB1 HTS 100 and MEKK2 WT-MEK5 95.
`CCOC(=O)c1c(NC(=O)CSc2nnc3c(n2)[nH]c2ccccc23)sc2c1CCN(C)C2` gave MEKK2mut PB1 HTS 15, ATG4B inh -18, PREPL inhibitor -7, UBC13 inh -11, MEKK3 PB1 HTS 107, MEKK2 WT-MEK5 144*, MEKK2wt confirm 137, MEKK2mut-MEK5 20 and MEKK3-MEK5 inh 102.
CC(c1ccccc1)C1OCC(C[N+]2(C)CCCCC2)O1 (stereo unspecified) was read as MEKK2mut PB1 HTS -18, ATG4B inh 8, PREPL inhibitor 1, UBC13 inh 6, MEKK3 PB1 HTS 43*[inhibitor], MEKK2 WT-MEK5 47*[inhibitor], MEKK2wt confirm 105, MEKK2mut-MEK5 7 and MEKK3-MEK5 inh 105.
`Cc1ccc(-n2nc3c(c2NC(=O)c2ccc4c(c2)OCO4)CS(=O)(=O)C3)c(C)c1` gave MEKK2mut PB1 HTS 0, ATG4B inh 1, PREPL inhibitor 4, UBC13 inh -6, MEKK3 PB1 HTS 99 and MEKK2 WT-MEK5 99.
`Cc1ccc(C)c(S(=O)(=O)Nc2nc3ccc(S(N)(=O)=O)cc3s2)c1` gave MEKK2mut PB1 HTS -26, ATG4B inh 1, PREPL inhibitor -7, UBC13 inh 2, MEKK3 PB1 HTS 74 and MEKK2 WT-MEK5 77.
Screening COc1ccc(NC(=O)c2nc[nH]c2C(=O)NCC(=O)OC(C)(C)C)cc1 returned MEKK2mut PB1 HTS 4, ATG4B inh -3, PREPL inhibitor 6, UBC13 inh -2, MEKK3 PB1 HTS 50*[inhibitor], MEKK2 WT-MEK5 54, MEKK2wt confirm 104, MEKK2mut-MEK5 2 and MEKK3-MEK5 inh 101.
`CS(=O)(=O)Nc1ccc(C2=NN(S(C)(=O)=O)C(c3ccc4nccnc4c3)C2)cc1` (stereo unspecified) gave ATG4B inh -33, PREPL inhibitor 1, UBC13 inh -2, MEKK3 PB1 HTS 3.0*[inhibitor], MEKK2wt confirm 70, MEKK2mut-MEK5 -6 and MEKK3-MEK5 inh 73.
Screening C=CCn1c(SCc2cccc3ccccc23)nnc1-c1cccnc1 returned MEKK2mut PB1 HTS 9, ATG4B inh 5, PREPL inhibitor 19, UBC13 inh -13, MEKK3 PB1 HTS 108 and MEKK2 WT-MEK5 108.
COc1cc(/C=C(\C#N)c2ccccn2)cc(OC)c1O was read as MEKK2mut PB1 HTS -6, ATG4B inh -7, PREPL inhibitor -1, UBC13 inh -69, MEKK3 PB1 HTS 97 and MEKK2 WT-MEK5 101.
Cc1ccc(C(=O)OCC(=O)NC2CCCC2)cc1C was read as MEKK2mut PB1 HTS 2, ATG4B inh 3, PREPL inhibitor 3, UBC13 inh 4, MEKK3 PB1 HTS 100 and MEKK2 WT-MEK5 104.

Screens (PubChem BioAssay)
